Laboratory results taken from PubChem BioAssay.
Active and inactive are the calls of the source.

Assays:
[1] = molecular target: Albumin (Bos taurus) (UniProt P02769); test: compounds binding labelled BSA control protein – biochemical, small-molecule microarray, Alexa647 label, 635/667 nm fluorescence, artefact control for SMM control protein annotation, profiling panel (AID 1118); settings: BSA-A647 binding, fluorescence 635 nm, higher = more signal;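 further: score merges 667 nm emission intensity and signal-to-noise per printed compound spot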
[2] = probe aXIP binding to arrayed compounds – biochemical, NeuroSMM set, 635/667 nm fluorescence, primary screen (AID 1119); settings: small-molecule microarray, higher = more signal, called active from +8 up or from −8 down;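 further: probe is the protein aXip251-270 applied at 1 µg/mL to compound-printed slides; binding of probe to printed compounds measured as 667 nm fluorescence plus signal to noise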
[3] = probe aNOTCH3 binding on compound microarray – biochemical, small-molecule microarray, 635/667 nm fluorescence, primary screen (AID 1120); settings: higher = more signal;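 further: probe is a biotin-tagged antibody raised against NOTCH3 rather than NOTCH3 protein; score merges spot fluorescence near 667 nm with spot signal to noise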
[4] = probe aNOTCH2 binding on compound microarray – biochemical, small-molecule microarray, 635/667 nm fluorescence, primary screen (AID 1121); settings: higher = more signal;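 further: score merges feature fluorescence read at 667 nm with its signal to noise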
[5] = molecular target: Carbonic anhydrase 2 (Homo sapiens) (UniProt P00918); test: compounds binding carbonic anhydrase 2 – biochemical, small-molecule microarray, Alexa647-labelled CAII, profiling panel (AID 1122); settings: CAII-A647 binding fluorescence, higher = more signal
[6] = COS7 lysate on small-molecule microarray, probe aHis, 635 nm (AID 1123); settings: COS7 cell lysate, fluorescence, higher = more signal;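 further: z-score combines 667nm fluorescence intensity with signal-to-noise per printed compound spot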
[7] = probe aLAP1 signal on lysate-treated microarray – cell lysate, small-molecule microarray, COS7 lysate, primary screen (AID 1124); settings: probe aLAP1, fluorescence, higher = more signal;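 further: lysate comes from COS7 cells expressing LAP1 and is applied at 0.3 µg/mL; score merges spot fluorescence near 667 nm with signal-to-noise over triplicate slides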
[8] = system: Sam68 (KHDRBS1); test: compounds binding KHDRBS1 protein – biochemical, small-molecule microarray, 635 nm fluorescence, primary screen (AID 1125); settings: higher = more signal;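 further: score merges 667 nm channel intensity with signal to noise over triplicate slides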
[9] = system: Chordin-like protein 2 (CHRDL2); test: compounds binding chordin-like 2 – biochemical, small-molecule microarray, 635 nm fluorescence, primary screen (AID 1126); settings: fluorescence 635 nm, higher = more signal;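 further: printed compound slides probed with Chrdl2 protein at 4 µg/mL for 1 h at 4 C; score merges 667 nm emission intensity with signal to noise over three replicate slides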
[10] = molecular target: Concanavalin-A (Canavalia ensiformis) (UniProt P02866); test: compounds binding concanavalin A lectin – biochemical, small-molecule microarray, Alexa647 label, 635 nm, artefact control for SMM control protein annotation, primary screen (AID 1127); settings: ConA-A647 binding fluorescence, higher = more signal;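 further: z combines 667 nm emission intensity with signal-to-noise across three replicate slides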
Sequence of Concanavalin-A (Canavalia ensiformis) (P02866 whole entry, looked up): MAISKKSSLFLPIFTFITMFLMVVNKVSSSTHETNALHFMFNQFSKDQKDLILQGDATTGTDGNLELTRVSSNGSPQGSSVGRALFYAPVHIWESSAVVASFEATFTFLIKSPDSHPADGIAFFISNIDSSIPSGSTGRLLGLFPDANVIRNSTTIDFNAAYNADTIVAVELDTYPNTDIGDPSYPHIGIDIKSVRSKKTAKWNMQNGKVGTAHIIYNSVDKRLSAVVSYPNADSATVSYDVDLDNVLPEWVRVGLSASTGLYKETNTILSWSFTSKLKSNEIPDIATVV

Sequence of Albumin (Bos taurus) (P02769 whole entry, looked up): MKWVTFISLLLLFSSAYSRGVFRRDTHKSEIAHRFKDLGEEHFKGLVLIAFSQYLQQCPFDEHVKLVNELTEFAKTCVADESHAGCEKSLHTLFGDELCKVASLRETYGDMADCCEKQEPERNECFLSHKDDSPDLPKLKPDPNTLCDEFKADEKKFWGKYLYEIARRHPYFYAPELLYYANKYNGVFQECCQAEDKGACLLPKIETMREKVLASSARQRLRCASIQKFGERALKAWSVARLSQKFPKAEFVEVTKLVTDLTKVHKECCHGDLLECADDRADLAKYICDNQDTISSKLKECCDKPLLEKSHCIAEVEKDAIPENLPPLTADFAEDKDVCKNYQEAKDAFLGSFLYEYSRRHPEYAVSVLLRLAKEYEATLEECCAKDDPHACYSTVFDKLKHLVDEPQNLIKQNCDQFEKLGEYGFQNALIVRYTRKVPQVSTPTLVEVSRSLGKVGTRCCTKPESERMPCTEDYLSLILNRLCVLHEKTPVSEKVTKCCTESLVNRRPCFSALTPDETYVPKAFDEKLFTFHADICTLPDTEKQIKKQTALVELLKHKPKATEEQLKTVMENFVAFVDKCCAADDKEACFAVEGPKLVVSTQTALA

Structure (SMILES)	composite z-score [1]	composite Z-score [2]	composite z-score [3]	composite z-score [4]	composite z-score [5]	composite z-score [6]	composite z-score [7]	composite z-score [8]	composite z-score [9]	composite z-score [10]
CC(C)NC(=O)[C@@H]1c2ccccc2C(=O)N(CC23CC4CC(CC(C4)C2)C3)[C@H]1c1ccc(CO)cc1	0.283	-0.178 (inactive)	0.106	-0.125	0.25	1.65	0.397	1.3	0.533	1.08
O=C1O[C@@H](c2ccccc2)[C@@H](c2ccccc2)N2[C@@H](c3ccc(OCCO)cc3)[C@]3(C(=O)Nc4ccc(C#CCCO)cc43)[C@@H](C(=O)N3CCCCCCC3)[C@H]12	0.259	7.58 (inactive)	1.66	0.745	0.896	3.6	1.02	1.3	1.25	1.15
O=C1O[C@@H](c2ccccc2)[C@@H](c2ccccc2)N2[C@@H](c3ccccc3OCCO)[C@]3(C(=O)Nc4ccc(C#CCCO)cc43)[C@@H](C(=O)O)[C@H]12	0.682	0.215 (inactive)	1.14	0.473	0.58	1.51	0.133	1.2	0.553	1.15
COc1ccc(O[C@H]2C=C[C@@H](c3ccccc3)O[C@@H]2COC(=O)CCC(C)=NOC[C@@H](C)[C@H](OCc2ccccc2)C(C)C)cc1	-0.874	0.289 (inactive)	-0.155	-0.157	-0.608	-0.52	-0.212	-1.03	-0.522	-2.04
COC(=O)[C@@H]1N=C(c2ccc(OCCCO)cc2)O[C@@H]1c1ccccc1N=[N+]=[N-]	0.731	-0.384 (inactive)	0.149	-0.0534	0.666	1.92	0.35	1.05	-0.456	0.928
CCN1C(=O)[C@H]2[C@H]3[C@H](O)[C@H](O)CC(=NOCC=C(C)CCC=C(C)C)[C@H]3CC[C@H]2C1=O	-1.33	-0.768 (inactive)	0.0876	-0.182	0.578	0.41	0.714	1.3	1.3	-0.0616
CC(C)(C)N1C(=O)[C@H]2[C@H]3[C@H](O)[C@H](O)CC(=NO[C@@H]4O[C@H](CO)[C@@H](O)[C@H](O)[C@H]4O)[C@@H]3CC[C@H]2C1=O	-0.524	0.406 (inactive)	-0.059	-0.154	0.361	0.741	0.649	1.24	1.07	0.0237
C[C@@H](c1ccccc1)N1C(=O)[C@H]2[C@H]3[C@H](O)[C@H](O)CC(=NOC[C@@H](O)COCc4ccco4)[C@@H]3CC[C@H]2C1=O	0.819	0.528 (inactive)	-0.161	-0.185	0.279	-0.359	-0.254	-0.779	-0.727	-1.07
COCCOC(=O)N1C(=O)[C@@]2(c3cc(C#CCNC(N)=O)ccc31)[C@H](c1ccccc1OCCO)N1[C@H](c3ccccc3)[C@H](c3ccccc3)OC(=O)[C@H]1[C@@H]2C(=O)N1CCN(c2ncccn2)CC1	0.583	0.339 (inactive)	0.169	-0.0028	0.537	1.92	0.579	1.32	-0.119	1.06
C=CC[C@@H]1C=C[C@H](ON=C(C)CCN2CCc3nc(CC)c(CC)cc3C2)[C@@H](CO)O1	0.7	-2.12 (inactive)	0.325	-0.131	0.221	0.226	0.38	0.822	0.971	-0.442
CO[C@@H]1COC(=O)CC=C[C@@H](C)[C@@H]2C=C[C@H](O)[C@@H](COC(=O)[C@H](C)NC(=O)CC=C[C@H]1C)O2	-0.107	0.581 (inactive)	-0.0328	-0.164	-0.455	-1	1.27	0.249	1.54	-0.016
CCc1cc2c(nc1CC)CCN(CCC(C)=NOC[C@@H](O)[C@H]1O[C@@H]3OC(C)(C)O[C@@H]3[C@H]1O)C2	0.424	0.386 (inactive)	-0.0111	-0.0891	0.213	0.421	-0.0959	0.398	0.382	0.971
CCOC(=O)NN=C1C[C@@H](O)[C@@H](O)[C@@H]2[C@@H]3C(=O)N(C(C)(C)C)C(=O)[C@@H]3CC[C@@H]12	-0.422	0.136 (inactive)	-0.0328	-0.14	-1.23	-0.443	0.171	-0.605	-0.63	-0.651
